Source: PubChem BioAssay AID1159580 (chemical genetic matrix, 2015)
In all, about 5,500 compounds went through this assay and about 2,000 (36%) were called active. Inconclusive results (about 18%) are left out. Rule as the data show it: active = normalized growth mostly below about 0.91 (no sharp cut-off); inconclusive = no clear call, values can overlap the other calls; inactive = mostly above about 0.92. This is one part of the list.

Assay: chemical genetic growth profiling, strain panel (AID 1159580);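 also: tested at 20 µM; growth read once vehicle control cultures reached saturation at 30 °C; 1 = growth at the plate median or of vehicle wells; lower values mean less growth of the strain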
Conditions: growth OD
[1] = S. cerevisiae deletion strains, locus YDL101C, strain DUN1, hits give low values
[2] = S. cerevisiae deletion strains, locus YHR030C, strain SLT2, hits give low values
[3] = S. cerevisiae deletion strains, locus YAL013W, strain DEP1, hits give low values
[4] = S. cerevisiae deletion strains, locus YDR150W, strain NUM1, hits give low values
[5] = S. cerevisiae deletion strains, locus YMR307W, strain GAS1, hits give low values
[6] = S. cerevisiae deletion strains, locus YNL153C, strain GIM3, hits give low values
[7] = S. cerevisiae deletion strains, locus YPL055C, strain LGE1, hits give low values
[8] = S. cerevisiae deletion strains, locus YPL241C, strain CIN2, hits give low values
[9] = S. cerevisiae deletion strains, locus YAL040C, strain CLN3, hits give low values
[10] = S. cerevisiae deletion strains, locus YCL061C, strain MRC1 (second series), hits give low values
[11] = S. cerevisiae deletion strains, locus YER002W, strain NOP16, hits give low values
[12] = S. cerevisiae deletion strains, locus YNL175C, strain NOP13, hits give low values
[13] = S. cerevisiae deletion strains, locus YNL197C, strain WHI3, hits give low values
[14] = S. cerevisiae deletion strains, locus YNL224C, strain SQS1, hits give low values
[15] = S. cerevisiae deletion strains, locus YOR083W, strain WHI5 (second series), hits give low values

Measured: normalized growth

CCOC(=O)c1sc(S(C)=NC(=O)Nc2ccc(Cl)cc2)c2c1CCC=C2 (stereo unspecified)
active: S. cerevisiae deletion strains, locus YLR113W, strain HOG1, hits give low values 0.859
inactive: S. cerevisiae deletion strains, locus YAR019C, strain CDC15, hits give low values 0.985 | S. cerevisiae deletion strains, locus YBL105C, strain PKC1, hits give low values 0.974 | S. cerevisiae deletion strains, locus YBR135W, strain CKS1, hits give low values 0.974 | S. cerevisiae deletion strains, locus YBR136W, strain MEC1, hits give low values 0.974 | S. cerevisiae deletion strains, locus YBR160W, strain CDC28, hits give low values 0.978 | S. cerevisiae deletion strains, locus YDL017W, strain CDC7, hits give low values 0.979 | S. cerevisiae deletion strains, locus YDL028C, strain MPS1, hits give low values 0.971 | [1] 0.97 | S. cerevisiae deletion strains, locus YDL108W, strain KIN28, hits give low values 0.972 | S. cerevisiae deletion strains, locus YDL132W, strain cdc53, hits give low values 0.965 | S. cerevisiae deletion strains, locus YDL214C, strain PRR2, hits give low values 0.922 | S. cerevisiae deletion strains, locus YDR052C, strain DBF4, hits give low values 0.981 | S. cerevisiae deletion strains, locus YDR054C, strain cdc34, hits give low values 0.974 | S. cerevisiae deletion strains, locus YDR226W, strain ADK1, hits give low values 0.963 | S. cerevisiae deletion strains, locus YDR477W, strain SNF1, hits give low values 0.937 | S. cerevisiae deletion strains, locus YER123W, strain YCK3, hits give low values 0.923 | S. cerevisiae deletion strains, locus YER133W, strain GLC7, hits give low values 0.945 | S. cerevisiae deletion strains, locus YFL009W, strain cdc4, hits give low values 0.973 | S. cerevisiae deletion strains, locus YFL029C, strain CAK1, hits give low values 0.977 | S. cerevisiae deletion strains, locus YFR003C, strain YPI1, hits give low values 0.976 | S. cerevisiae deletion strains, locus YFR019W, strain FAB1, hits give low values 0.94 | S. cerevisiae deletion strains, locus YFR028C, strain CDC14, hits give low values 0.975 | S. cerevisiae deletion strains, locus YGR040W, strain KSS1, hits give low values 0.922 | S. cerevisiae deletion strains, locus YGR052W, strain FMP48, hits give low values 0.954 | S. cerevisiae deletion strains, locus YGR092W, strain DBF2, hits give low values 0.947 | [2] 1.05 | S. cerevisiae deletion strains, locus YHR079C, strain IRE1, hits give low values 1.01 | S. cerevisiae deletion strains, locus YHR082C, strain KSP1, hits give low values 1.02 | S. cerevisiae deletion strains, locus YHR205W, strain SCH9, hits give low values 0.959 | S. cerevisiae deletion strains, locus YIL147C, strain SLN1, hits give low values 0.968 | S. cerevisiae deletion strains, locus YJL095W, strain BCK1, hits give low values 0.963 | S. cerevisiae deletion strains, locus YJL128C, strain PBS2, hits give low values 0.94 | S. cerevisiae deletion strains, locus YJL157C, strain FAR1, hits give low values 0.941 | S. cerevisiae deletion strains, locus YJR016C, strain ILV3, hits give low values 0.976 | S. cerevisiae deletion strains, locus YJR066W, strain TOR1 (second series), hits give low values 0.923 | S. cerevisiae deletion strains, locus YJR066W, strain TOR1, hits give low values 1.02 | S. cerevisiae deletion strains, locus YKL048C, strain ELM1, hits give low values 0.96 | S. cerevisiae deletion strains, locus YKL067W, strain YNK1, hits give low values 0.938 | S. cerevisiae deletion strains, locus YKL101W, strain HSL1, hits give low values 0.902 | S. cerevisiae deletion strains, locus YKL193C, strain SDS22, hits give low values 0.974 | S. cerevisiae deletion strains, locus YKL203C, strain TOR2, hits give low values 1.02 | S. cerevisiae deletion strains, locus YLR133W, strain CKI1, hits give low values 0.926 | S. cerevisiae deletion strains, locus YLR403W, strain SFP1, hits give low values 0.953 | S. cerevisiae deletion strains, locus YML070W, strain DAK1, hits give low values 0.916 | S. cerevisiae deletion strains, locus YMR001C, strain CDC5, hits give low values 0.978 | S. cerevisiae deletion strains, locus YMR205C, strain PFK2 (second series), hits give low values 0.951 | S. cerevisiae deletion strains, locus YMR277W, strain FCP1, hits give low values 0.974 | S. cerevisiae deletion strains, locus YNL006W, strain LST8, hits give low values 0.982 | S. cerevisiae deletion strains, locus YNL020C, strain ARK1, hits give low values 0.93 | S. cerevisiae deletion strains, locus YNL161W, strain CBK1, hits give low values 0.978 | S. cerevisiae deletion strains, locus YNL183C, strain NPR1, hits give low values 1 | S. cerevisiae deletion strains, locus YNL207W, strain RIO2, hits give low values 0.968 | S. cerevisiae deletion strains, locus YNL222W, strain SSU72, hits give low values 0.975 | S. cerevisiae deletion strains, locus YNL307C, strain MCK1 (second series), hits give low values 0.951 | S. cerevisiae deletion strains, locus YOL078W, strain AVO1, hits give low values 0.96 | S. cerevisiae deletion strains, locus YOL136C, strain PFK27, hits give low values 0.895 | S. cerevisiae deletion strains, locus YOR061W, strain CKA2, hits give low values 0.945 | S. cerevisiae deletion strains, locus YOR119C, strain RIO1, hits give low values 0.998 | S. cerevisiae deletion strains, locus YOR231W, strain MKK1, hits give low values 0.894 | S. cerevisiae deletion strains, locus YOR329C, strain SCD5, hits give low values 0.976 | S. cerevisiae deletion strains, locus YPL031C, strain PHO85, hits give low values 0.94 | S. cerevisiae deletion strains, locus YPL153C, strain RAD53, hits give low values 0.953 | S. cerevisiae deletion strains, locus YPL204W, strain HRR25, hits give low values 0.9 | S. cerevisiae deletion strains, locus YPL209C, strain IPL1, hits give low values 0.968 | S. cerevisiae deletion strains, locus YPL256C, strain CLN2, hits give low values 0.999 | S. cerevisiae deletion strains, locus YPR025C, strain CCL1, hits give low values 0.981 | S. cerevisiae deletion strains, locus YPR106W, strain ISR1, hits give low values 0.962 | S. cerevisiae deletion strains, locus YPR111W, strain DBF20, hits give low values 0.985 | S. cerevisiae deletion strains, strain NNK1, hits give low values 0.961 | S. cerevisiae deletion strains, strain TSCII, hits give low values 0.97

CCOC(=O)c1sc2sc(C(=O)c3ccc(Cl)cc3)c(C)c2c1C
inactive: [3] 1 | S. cerevisiae deletion strains, locus YBR229C, strain ROT2, hits give low values 1.03 | [1] 1 | S. cerevisiae deletion strains, locus YDL134C, strain PPH21, hits give low values 1.01 | [4] 0.91 | S. cerevisiae deletion strains, locus YEL061C, strain CIN8, hits give low values 1.02 | S. cerevisiae deletion strains, locus YGR078C, strain PAC10, hits give low values 1.01 | [2] 1.1 | S. cerevisiae deletion strains, locus YHR087W, strain rtc3, hits give low values 1.01 | S. cerevisiae deletion strains, locus YJR043C, strain POL32, hits give low values 0.991 | S. cerevisiae deletion strains, locus YJR075W, strain HOC1, hits give low values 1.03 | S. cerevisiae deletion strains, locus YKL190W, strain CNB1, hits give low values 1.02 | S. cerevisiae deletion strains, locus YLR039C, strain RIC1, hits give low values 1.06 | S. cerevisiae deletion strains, locus YLR058C, strain SHM2 (second series), hits give low values 1.01 | S. cerevisiae deletion strains, locus YLR085C, strain ARP6, hits give low values 1.06 | S. cerevisiae deletion strains, locus YLR262C, strain YPT6, hits give low values 1.06 | S. cerevisiae deletion strains, locus YML094W, strain GIM5, hits give low values 1.01 | S. cerevisiae deletion strains, locus YMR219W, strain ESC1, hits give low values 1 | S. cerevisiae deletion strains, locus YMR263W, strain SAP30, hits give low values 0.937 | [5] 1.07 | [6] 1 | S. cerevisiae deletion strains, locus YNL298W, strain CLA4 (second series), hits give low values 1.05 | S. cerevisiae deletion strains, locus YNL322C, strain KRE1, hits give low values 1.01 | S. cerevisiae deletion strains, locus YNR030W, strain Alg12, hits give low values 1.03 | [7] 0.904 | [8] 1.01 | S. cerevisiae deletion strains, locus YPR135W, strain CTF4, hits give low values 1.09 | S. cerevisiae strains, strain wild type, hits give low values 1.02

NC(CP(=O)(O)O)C(=O)O (stereo unspecified)
inactive: [9] 1.09 | [10] 0.998 | [11] 1.03 | [6] 1.04 | [12] 1.01 | [13] 1.01 | [14] 1.01 | [15] 1.01 | [7] 1.02

N[C@H](C(=O)O)[C@H](O)C(=O)O
inactive: [3] 0.972 | [9] 0.965 | [10] 0.994 | [4] 1 | S. cerevisiae deletion strains, locus YDR363W, strain ESC2, hits give low values 0.987 | [11] 1 | [5] 0.992 | [6] 0.989 | [12] 1.01 | [13] 0.996 | [14] 0.983 | [15] 1.06 | [8] 0.992
